# Assay results published in the supplement of paper PMC12282887.
# ± gives the standard deviation of the averaged measurements.
# Tests used:
# Assay in all cases: promoter activity interaction Z-score (Lux/OD deviation from empty-vector control); higher = stronger promoter induction by the compound
# [1] = tested on: E. coli BW25113 acrABp lux reporter
# How it was run: (§1)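 Wild-type E. coli BW25113 and three single-gene deletion strains, each carrying a low-copy luxCDABE promoter reporter, were grown at 37°C in 40 µl LB Lennox per well of a 384-well plate. Every compound was applied at four 1:2 dilutions in biological duplicates, and OD600 and luminescence were read every 30 min for 12 h. Integration covered 0–8 h for wild type and 1–9 h for deletion strains, and wells under 10% of the median growth value were removed. Scores are Z-transformed residuals of growth-normalised luminescence fitted against a control.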
# [2] = tested on: E. coli BW25113 ompFp lux reporter
# How it was run: as §1
# [3] = tested on: E. coli BW25113 robp lux reporter
# How it was run: as §1
# [4] = tested on: E. coli BW25113 soxSp lux reporter
# How it was run: as §1
# [5] = tested on: E. coli BW25113 tolCp lux reporter
# How it was run: as §1
# [6] = 13.3 µg/ml, genetic background: wild type
# [7] = 13.3 µg/ml, genetic background: ΔmarA
# [8] = 13.3 µg/ml, genetic background: Δrob
# [9] = 13.3 µg/ml, genetic background: ΔsoxS
# [10] = 26.6 µg/ml, genetic background: wild type
# [11] = 26.6 µg/ml, genetic background: ΔmarA
# [12] = 26.6 µg/ml, genetic background: Δrob
# [13] = 26.6 µg/ml, genetic background: ΔsoxS
# [14] = 53.2 µg/ml, genetic background: wild type
# [15] = 53.2 µg/ml, genetic background: ΔmarA
# [16] = 53.2 µg/ml, genetic background: Δrob
# [17] = 53.2 µg/ml, genetic background: ΔsoxS
# [18] = 106.3 µg/ml, genetic background: wild type
# [19] = 106.3 µg/ml, genetic background: ΔmarA
# [20] = 106.3 µg/ml, genetic background: Δrob
# [21] = 106.3 µg/ml, genetic background: ΔsoxS
smiles,measurement,setting,value
NCCc1c[nH]c2ccc(O)cc12 [Serotonine],promoter activity interaction Z-score,[1]; [6],-0.00265 ± 0.11
same,promoter activity interaction Z-score,[1]; [7],-0.788 ± 0.29
same,promoter activity interaction Z-score,[1]; [8],-0.254 ± 0.091
same,promoter activity interaction Z-score,[1]; [9],-0.249 ± 0.17
same,promoter activity interaction Z-score,[1]; [10],0.0217 ± 0.063
same,promoter activity interaction Z-score,[1]; [11],-0.85 ± 0.58
same,promoter activity interaction Z-score,[1]; [12],-0.276 ± 0.24
same,promoter activity interaction Z-score,[1]; [13],-0.0282 ± 0.36
same,promoter activity interaction Z-score,[1]; [14],-0.325 ± 0.06
same,promoter activity interaction Z-score,[1]; [15],-0.49 ± 0.22
same,promoter activity interaction Z-score,[1]; [16],-0.415 ± 0.17
same,promoter activity interaction Z-score,[1]; [17],-0.545 ± 0.3
same,promoter activity interaction Z-score,[1]; [18],0.00625 ± 0.31
same,promoter activity interaction Z-score,[1]; [19],-0.338 ± 0.23
same,promoter activity interaction Z-score,[1]; [20],-0.109 ± 0.092
same,promoter activity interaction Z-score,[1]; [21],-0.397 ± 0.11
same,promoter activity interaction Z-score,[2]; [6],-0.556 ± 0.15
same,promoter activity interaction Z-score,[2]; [7],-0.881 ± 0.092
same,promoter activity interaction Z-score,[2]; [8],-0.716 ± 0.021
same,promoter activity interaction Z-score,[2]; [9],-0.309 ± 0.16
same,promoter activity interaction Z-score,[2]; [10],-0.212 ± 0.059
same,promoter activity interaction Z-score,[2]; [11],-0.69 ± 0.35
same,promoter activity interaction Z-score,[2]; [12],-1.16 ± 0.13
same,promoter activity interaction Z-score,[2]; [13],-0.158 ± 0.048
same,promoter activity interaction Z-score,[2]; [14],-0.996 ± 0.15
same,promoter activity interaction Z-score,[2]; [15],-0.794 ± 0.068
same,promoter activity interaction Z-score,[2]; [16],-0.999 ± 0.19
same,promoter activity interaction Z-score,[2]; [17],-0.802 ± 0.085
same,promoter activity interaction Z-score,[2]; [18],-0.733 ± 0.22
same,promoter activity interaction Z-score,[2]; [19],-0.818 ± 0.24
same,promoter activity interaction Z-score,[2]; [20],-0.632 ± 0.014
same,promoter activity interaction Z-score,[2]; [21],-0.689 ± 0.16
same,promoter activity interaction Z-score,[3]; [6],-0.357 ± 0.24
same,promoter activity interaction Z-score,[3]; [7],-0.786 ± 0.2
same,promoter activity interaction Z-score,[3]; [8],-0.355 ± 0.17
same,promoter activity interaction Z-score,[3]; [9],0.188 ± 0.045
same,promoter activity interaction Z-score,[3]; [10],0.207 ± 0.12
same,promoter activity interaction Z-score,[3]; [11],-0.465 ± 0.14
same,promoter activity interaction Z-score,[3]; [12],-0.388 ± 0.26
same,promoter activity interaction Z-score,[3]; [13],0.275 ± 0.77
same,promoter activity interaction Z-score,[3]; [14],-0.669 ± 0.27
same,promoter activity interaction Z-score,[3]; [15],-0.144 ± 0.64
same,promoter activity interaction Z-score,[3]; [16],-0.179 ± 0.34
same,promoter activity interaction Z-score,[3]; [17],-0.554 ± 0.4
same,promoter activity interaction Z-score,[3]; [18],0.176 ± 0.072
same,promoter activity interaction Z-score,[3]; [19],0.574 ± 0.46
same,promoter activity interaction Z-score,[3]; [20],0.0481 ± 0.46
same,promoter activity interaction Z-score,[3]; [21],-0.714 ± 0.32
same,promoter activity interaction Z-score,[4]; [6],-0.18 ± 0.0085
same,promoter activity interaction Z-score,[4]; [7],-0.19 ± 0.0051
same,promoter activity interaction Z-score,[4]; [8],-0.045 ± 0.2
same,promoter activity interaction Z-score,[4]; [9],-0.24 ± 0.11
same,promoter activity interaction Z-score,[4]; [10],-0.101 ± 0.061
same,promoter activity interaction Z-score,[4]; [11],-0.181 ± 0.093
same,promoter activity interaction Z-score,[4]; [12],-0.254 ± 0.35
same,promoter activity interaction Z-score,[4]; [13],-0.331 ± 0.17
same,promoter activity interaction Z-score,[4]; [14],-0.456 ± 0.097
same,promoter activity interaction Z-score,[4]; [15],-0.276 ± 0.14
same,promoter activity interaction Z-score,[4]; [16],-0.264 ± 0.11
same,promoter activity interaction Z-score,[4]; [17],-0.531 ± 0.027
same,promoter activity interaction Z-score,[4]; [18],-0.199 ± 0.16
same,promoter activity interaction Z-score,[4]; [19],-0.243 ± 0.18
same,promoter activity interaction Z-score,[4]; [20],-0.285 ± 0.11
same,promoter activity interaction Z-score,[4]; [21],-0.676 ± 0.071
same,promoter activity interaction Z-score,[5]; [6],-0.64 ± 0.46
same,promoter activity interaction Z-score,[5]; [7],-0.135 ± 0.24
same,promoter activity interaction Z-score,[5]; [8],0.259 ± 1.6
same,promoter activity interaction Z-score,[5]; [9],-0.321 ± 0.043
same,promoter activity interaction Z-score,[5]; [10],0.564 ± 0.026
same,promoter activity interaction Z-score,[5]; [11],-0.00904 ± 0.37
same,promoter activity interaction Z-score,[5]; [12],-0.3 ± 0.55
same,promoter activity interaction Z-score,[5]; [13],0.737 ± 0.3
same,promoter activity interaction Z-score,[5]; [14],-0.749 ± 0.61
same,promoter activity interaction Z-score,[5]; [15],-0.0593 ± 0.84
same,promoter activity interaction Z-score,[5]; [16],-0.236 ± 1.2
same,promoter activity interaction Z-score,[5]; [17],-0.229 ± 1.1
same,promoter activity interaction Z-score,[5]; [18],-0.235 ± 0.56
same,promoter activity interaction Z-score,[5]; [19],0.575 ± 0.063
same,promoter activity interaction Z-score,[5]; [20],-0.637 ± 0.9
same,promoter activity interaction Z-score,[5]; [21],-0.781 ± 0.14
